Article PMC8222333, “AsCas12a ultra nuclease facilitates the rapid generation of therapeutic cell medicines”

What was measured:
Assay in all cases: Spec-seq (native PAGE EMSA with sequencing of bound and unbound); 25 mM Tris-HCl pH 7.4, 150 mM KCl, 5 mM MgCl2, 10% glycerol, 1 mM DTT, 40 ng/uL salmon sperm DNA; 400 nM Cas12a, 480 nM crRNA, 50 nM library, 37 C 1 h; native PAGE at room temperature; high values mean tight binding
Settings in all cases: protein: recombinant
[1] = target: dAsCas12a Ultra (Acidaminococcus sp., UniProt U2UMQ6 1-1307, M537R;F870L;D908A;E993A;D1235A)
[2] = target: dAsCas12a S542R (Acidaminococcus sp., UniProt U2UMQ6 1-1307, S542R;D908A;E993A;D1235A);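 note: relative affinity from the bound to unbound sequence frequency ratio in Spec-seq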
[3] = target: d-enCas12a (Acidaminococcus sp., UniProt U2UMQ6 1-1307, E174R;S542R;K548R;D908A;E993A;D1235A)
[4] = target: d-enCas12a-Ultra (Acidaminococcus sp., UniProt U2UMQ6 1-1307, E174R;S542R;K548R;M537R;F870L;D908A;E993A;D1235A);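 note: relative affinity from the bound to unbound sequence frequency ratio in Spec-seq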
[5] = target: dAsCas12a E174R (Acidaminococcus sp., UniProt U2UMQ6 1-1307, E174R;D908A;E993A;D1235A);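 note: relative affinity from the bound to unbound sequence frequency ratio in Spec-seq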

Binder | binding signal [1] | binding signal [2] | binding signal [3] | binding signal [4] | binding signal [5]
TAAA (dsDNA) DNA 1: GCTATCTAGTGCTCAGTACGCACTGTAAAAGGAAACTTCTGGCAGGACCAGGTCATGAGATCGGAAGAGCACACGTCTGAACTCCAGTCA DNA 2: TGACTGGAGTTCAGACGTGTGCTCTTCCGATCTCATGACCTGGTCCTGCCAGAAGTTTCCTTTTACAGTGCGTACTGAGCACTAGATAGC RNA: AAUUUCUACUCUUGUAGAUAGGAAACUUCUGGCAGGACC | -8.83 lnKA | -8.25 lnKA | -5.38 lnKA | -3.04 lnKA | –
TGGA (dsDNA) DNA 1: GCTATCTAGTGCTCAGTACGCACTGTGGAAGGAAACTTCTGGCAGGACCAGGTCATGAGATCGGAAGAGCACACGTCTGAACTCCAGTCA DNA 2: TGACTGGAGTTCAGACGTGTGCTCTTCCGATCTCATGACCTGGTCCTGCCAGAAGTTTCCTTCCACAGTGCGTACTGAGCACTAGATAGC RNA: AAUUUCUACUCUUGUAGAUAGGAAACUUCUGGCAGGACC | -8 lnKA | -7.85 lnKA | -5.44 lnKA | -3.27 lnKA | –
TCAC (dsDNA) DNA 1: GCTATCTAGTGCTCAGTACGCACTGTCACAGGAAACTTCTGGCAGGACCAGGTCATGAGATCGGAAGAGCACACGTCTGAACTCCAGTCA DNA 2: TGACTGGAGTTCAGACGTGTGCTCTTCCGATCTCATGACCTGGTCCTGCCAGAAGTTTCCTGTGACAGTGCGTACTGAGCACTAGATAGC RNA: AAUUUCUACUCUUGUAGAUAGGAAACUUCUGGCAGGACC | -8.33 lnKA | -7.5 lnKA | -5.3 lnKA | -3 lnKA | –
TCCT (dsDNA) DNA 1: GCTATCTAGTGCTCAGTACGCACTGTCCTAGGAAACTTCTGGCAGGACCAGGTCATGAGATCGGAAGAGCACACGTCTGAACTCCAGTCA DNA 2: TGACTGGAGTTCAGACGTGTGCTCTTCCGATCTCATGACCTGGTCCTGCCAGAAGTTTCCTAGGACAGTGCGTACTGAGCACTAGATAGC RNA: AAUUUCUACUCUUGUAGAUAGGAAACUUCUGGCAGGACC | -8.78 lnKA | -5.43 lnKA | -3.98 lnKA | -0.951 lnKA | -8.39 lnKA
TATT (dsDNA) DNA 1: GCTATCTAGTGCTCAGTACGCACTGTATTAGGAAACTTCTGGCAGGACCAGGTCATGAGATCGGAAGAGCACACGTCTGAACTCCAGTCA DNA 2: TGACTGGAGTTCAGACGTGTGCTCTTCCGATCTCATGACCTGGTCCTGCCAGAAGTTTCCTAATACAGTGCGTACTGAGCACTAGATAGC RNA: AAUUUCUACUCUUGUAGAUAGGAAACUUCUGGCAGGACC | -8.42 lnKA | -7.99 lnKA | -3.27 lnKA | -1.25 lnKA | -8.04 lnKA
TCGC (dsDNA) DNA 1: GCTATCTAGTGCTCAGTACGCACTGTCGCAGGAAACTTCTGGCAGGACCAGGTCATGAGATCGGAAGAGCACACGTCTGAACTCCAGTCA DNA 2: TGACTGGAGTTCAGACGTGTGCTCTTCCGATCTCATGACCTGGTCCTGCCAGAAGTTTCCTGCGACAGTGCGTACTGAGCACTAGATAGC RNA: AAUUUCUACUCUUGUAGAUAGGAAACUUCUGGCAGGACC | -7.42 lnKA | -7.58 lnKA | -5.36 lnKA | -2.95 lnKA | -7.83 lnKA
TGAA (dsDNA) DNA 1: GCTATCTAGTGCTCAGTACGCACTGTGAAAGGAAACTTCTGGCAGGACCAGGTCATGAGATCGGAAGAGCACACGTCTGAACTCCAGTCA DNA 2: TGACTGGAGTTCAGACGTGTGCTCTTCCGATCTCATGACCTGGTCCTGCCAGAAGTTTCCTTTCACAGTGCGTACTGAGCACTAGATAGC RNA: AAUUUCUACUCUUGUAGAUAGGAAACUUCUGGCAGGACC | -8.9 lnKA | -8.33 lnKA | -5.68 lnKA | -3.27 lnKA | –
TCCA (dsDNA) DNA 1: GCTATCTAGTGCTCAGTACGCACTGTCCAAGGAAACTTCTGGCAGGACCAGGTCATGAGATCGGAAGAGCACACGTCTGAACTCCAGTCA DNA 2: TGACTGGAGTTCAGACGTGTGCTCTTCCGATCTCATGACCTGGTCCTGCCAGAAGTTTCCTTGGACAGTGCGTACTGAGCACTAGATAGC RNA: AAUUUCUACUCUUGUAGAUAGGAAACUUCUGGCAGGACC | -7.24 lnKA | -3.52 lnKA | -2.15 lnKA | -0.457 lnKA | -6.64 lnKA
TGGT (dsDNA) DNA 1: GCTATCTAGTGCTCAGTACGCACTGTGGTAGGAAACTTCTGGCAGGACCAGGTCATGAGATCGGAAGAGCACACGTCTGAACTCCAGTCA DNA 2: TGACTGGAGTTCAGACGTGTGCTCTTCCGATCTCATGACCTGGTCCTGCCAGAAGTTTCCTACCACAGTGCGTACTGAGCACTAGATAGC RNA: AAUUUCUACUCUUGUAGAUAGGAAACUUCUGGCAGGACC | -8.76 lnKA | -8.26 lnKA | -5.72 lnKA | -3.36 lnKA | –
TCGT (dsDNA) DNA 1: GCTATCTAGTGCTCAGTACGCACTGTCGTAGGAAACTTCTGGCAGGACCAGGTCATGAGATCGGAAGAGCACACGTCTGAACTCCAGTCA DNA 2: TGACTGGAGTTCAGACGTGTGCTCTTCCGATCTCATGACCTGGTCCTGCCAGAAGTTTCCTACGACAGTGCGTACTGAGCACTAGATAGC RNA: AAUUUCUACUCUUGUAGAUAGGAAACUUCUGGCAGGACC | -8.83 lnKA | -8.35 lnKA | -5.85 lnKA | -3.4 lnKA | -8.58 lnKA
TCAA (dsDNA) DNA 1: GCTATCTAGTGCTCAGTACGCACTGTCAAAGGAAACTTCTGGCAGGACCAGGTCATGAGATCGGAAGAGCACACGTCTGAACTCCAGTCA DNA 2: TGACTGGAGTTCAGACGTGTGCTCTTCCGATCTCATGACCTGGTCCTGCCAGAAGTTTCCTTTGACAGTGCGTACTGAGCACTAGATAGC RNA: AAUUUCUACUCUUGUAGAUAGGAAACUUCUGGCAGGACC | -8.83 lnKA | -7.68 lnKA | -5.65 lnKA | -3.39 lnKA | –
TCGA (dsDNA) DNA 1: GCTATCTAGTGCTCAGTACGCACTGTCGAAGGAAACTTCTGGCAGGACCAGGTCATGAGATCGGAAGAGCACACGTCTGAACTCCAGTCA DNA 2: TGACTGGAGTTCAGACGTGTGCTCTTCCGATCTCATGACCTGGTCCTGCCAGAAGTTTCCTTCGACAGTGCGTACTGAGCACTAGATAGC RNA: AAUUUCUACUCUUGUAGAUAGGAAACUUCUGGCAGGACC | -8.77 lnKA | -7.61 lnKA | -5.86 lnKA | -3.33 lnKA | -8.54 lnKA
TAGA (dsDNA) DNA 1: GCTATCTAGTGCTCAGTACGCACTGTAGAAGGAAACTTCTGGCAGGACCAGGTCATGAGATCGGAAGAGCACACGTCTGAACTCCAGTCA DNA 2: TGACTGGAGTTCAGACGTGTGCTCTTCCGATCTCATGACCTGGTCCTGCCAGAAGTTTCCTTCTACAGTGCGTACTGAGCACTAGATAGC RNA: AAUUUCUACUCUUGUAGAUAGGAAACUUCUGGCAGGACC | -8.98 lnKA | -8.65 lnKA | -5.31 lnKA | -3.33 lnKA | –
TCCG (dsDNA) DNA 1: GCTATCTAGTGCTCAGTACGCACTGTCCGAGGAAACTTCTGGCAGGACCAGGTCATGAGATCGGAAGAGCACACGTCTGAACTCCAGTCA DNA 2: TGACTGGAGTTCAGACGTGTGCTCTTCCGATCTCATGACCTGGTCCTGCCAGAAGTTTCCTCGGACAGTGCGTACTGAGCACTAGATAGC RNA: AAUUUCUACUCUUGUAGAUAGGAAACUUCUGGCAGGACC | -7.52 lnKA | -3.6 lnKA | -3.12 lnKA | -0.639 lnKA | -7.89 lnKA
TCTT (dsDNA) DNA 1: GCTATCTAGTGCTCAGTACGCACTGTCTTAGGAAACTTCTGGCAGGACCAGGTCATGAGATCGGAAGAGCACACGTCTGAACTCCAGTCA DNA 2: TGACTGGAGTTCAGACGTGTGCTCTTCCGATCTCATGACCTGGTCCTGCCAGAAGTTTCCTAAGACAGTGCGTACTGAGCACTAGATAGC RNA: AAUUUCUACUCUUGUAGAUAGGAAACUUCUGGCAGGACC | -6.94 lnKA | -7.22 lnKA | -5.44 lnKA | -2.4 lnKA | -6.26 lnKA
